Inconclusive results are not listed. Entries that show only a call come without a potency. Activity calls are given as the source filed them. Calls follow the shape of the dose curve; as a rule, active = well fitted curve in the direction sought with a large enough effect; inconclusive = small, poorly fitted or top-dose-only effect, or another doubt; inactive = no such curve, though single readings can be large; an effect the other way counts as inactive or inconclusive.
Biological target: Alpha-galactosidase (Coffea arabica) (UniProt Q42656)
Sequence (Q42656 whole entry, looked up): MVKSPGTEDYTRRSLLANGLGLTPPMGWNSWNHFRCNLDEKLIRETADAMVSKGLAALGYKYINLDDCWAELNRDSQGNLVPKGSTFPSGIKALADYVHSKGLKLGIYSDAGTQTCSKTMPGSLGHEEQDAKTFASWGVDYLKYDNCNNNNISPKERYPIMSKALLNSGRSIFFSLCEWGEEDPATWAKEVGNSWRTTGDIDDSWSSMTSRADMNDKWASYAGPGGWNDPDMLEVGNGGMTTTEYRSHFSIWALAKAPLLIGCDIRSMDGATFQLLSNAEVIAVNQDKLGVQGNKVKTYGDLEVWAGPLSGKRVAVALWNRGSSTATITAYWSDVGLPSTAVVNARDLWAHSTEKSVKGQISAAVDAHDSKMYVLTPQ
Assay: Counterscreen for Glucocerebrosidase Inhibitors: qHTS Assay for Coffee Bean alpha-Galactosidase at pH 4.5 (AID 957)
Details: purified coffee bean alpha-galactosidase, fluorogenic substrate; series mostly up to 76.9 µM
How it was run: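 Quantitative HTS of compounds (0.7 nM to 77 uM) against coffee bean alpha-galactosidase at pH 4.5, measuring 4-methylumbelliferone fluorescence released from 80 uM substrate.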

| Compound | outcome |
| --- | --- |
| Cc1cnc(C(=O)NCCc2ccc(S(=O)(=O)NC(=O)NC3CCCCC3)cc2)cn1 | inactive |
| CN(C)CCC=C1c2ccccc2CCc2ccccc21 | inactive |
| CCN(CC)CCOC(=O)C1(C2CCCCC2)CCCCC1 | inactive |
| CNCCCN1c2ccccc2CCc2ccccc21 | inactive |
| O=C1CCc2cc(OCCCCc3nnnn3C3CCCCC3)ccc2N1 | inactive |
| O=c1n(CCCN2CCN(c3cccc(Cl)c3)CC2)nc2ccccn12 | inactive |
| CN1CCN(C2=Nc3cc(Cl)ccc3Nc3ccccc32)CC1 | inactive |
| CC(=O)Nc1nnc(S(N)(=O)=O)s1 | inactive |
| NC(=O)OCC(COC(N)=O)c1ccccc1 | inactive |
| Nc1nc(N)c2nc(-c3ccccc3)c(N)nc2n1 | inactive |
| Cn1ccc2cc3c(cc21)CCN3C(=O)Nc1cccnc1 | inactive |
| Fc1ccc([C@@H]2CCNC[C@H]2COc2ccc3c(c2)OCO3)cc1 | inactive |
| Cn1cnc([N+](=O)[O-])c1Sc1ncnc2nc[nH]c12 | inactive |
| NNCCc1ccccc1 | inactive |
| CN(C)c1nc(N(C)C)nc(N(C)C)n1 | inactive |
| Nc1nc2c(ncn2COC(CO)CO)c(=O)[nH]1 | inactive |
| CC(C)C(=O)Nc1ccc([N+](=O)[O-])c(C(F)(F)F)c1 | inactive |

| Compound | outcome |
| --- | --- |
| CC1(C)NC(=O)N(c2ccc([N+](=O)[O-])c(C(F)(F)F)c2)C1=O | inactive |
| CC1=C(/C=C/C(C)=C/C=C/C(C)=C/C(=O)Nc2ccc(O)cc2)C(C)(C)CCC1 | inactive |
| N[C@@H]1CONC1=O | inactive |
| O=C(C1CCCCC1)N1CC(=O)N2CCc3ccccc3C2C1 (stereo not given) | inactive |
| COc1ccc(Cl)cc1C(=O)NCCc1ccc(S(=O)(=O)NC(=O)NC2CCCCC2)cc1 | inactive |
| Cc1oncc1C(=O)Nc1ccc(C(F)(F)F)cc1 | inactive |
| CC(C)(C)NC(=O)[C@H]1CC[C@H]2[C@@H]3CC[C@H]4NC(=O)C=C[C@]4(C)[C@H]3CC[C@]12C | inactive |
| CN(C)CCC[C@@]1(c2ccc(F)cc2)OCc2cc(C#N)ccc21 | inactive |
| CC/C(=C(\c1ccccc1)c1ccc(OCCN(C)C)cc1)c1ccccc1 | inactive |
| O=NN(CCCl)C(=O)NCCCl | inactive |
| CN1CCC(=C2c3ccccc3C=Cc3ccccc32)CC1 | inactive |
| NC12CC3CC(CC(C3)C1)C2 | inactive |
| CCOC(=O)N1CCC(=C2c3ccc(Cl)cc3CCc3cccnc32)CC1 | inactive |
| COc1cc2c(c(OC)c1OC)-c1ccc(OC)c(=O)cc1[C@@H](NC(C)=O)CC2 | inactive |
| NC[C@H](O)c1ccc(O)c(O)c1 | inactive |
| Clc1ccc2c(c1)C(N1CCNCC1)=Nc1ccccc1O2 | inactive |
| Cc1cn[nH]c1 | inactive |

Tested on: not listed separately
Assay: MultiTox-Fluor Cytotoxicity Assay - LYMP1-002 - Dead Cells (AID 960); also: potency is read from the fitted curve at half-maximal effect; nearly all actives have a fitted effect of over 60% in size
Details: LYMP1-002 lymphoblastoid cells, dead-cell protease fluorescence; series mostly up to 46.1 µM
How it was run: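 Concentration-dependent increases in membrane-leaked protease activity are quantified in LYMP1-002 cells after 16 hr treatment; values are normalized against DMSO and tetraoctylammonium bromide (15 uM) controls and AC50 derived by Hill modeling.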

| Compound | Potency |
| --- | --- |
| CN(C)CCC=C1c2ccccc2CCc2ccccc21 | 25.1 µM (active) |
| Cc1c(O)cccc1C(=O)N[C@@H](CSc1ccccc1)[C@H](O)CN1C[C@H]2CCCC[C@H]2C[C@H]1C(=O)NC(C)(C)C | 31.6 µM (active) |
| CC(C)C(=O)Nc1ccc([N+](=O)[O-])c(C(F)(F)F)c1 | 15.8 µM (active) |

Tested on: not listed separately
Assay: MultiTox-Fluor Cytotoxicity Assay - LYMP1-003 - Dead Cells (AID 961);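 also: potency is read from the fitted curve at half-maximal effect; cells exposed to compound for 16 h at 37 °C; nearly all actives have a fitted effect of over 70% in size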
Details: LYMP1-003 lymphoblastoid cells, dead-cell protease fluorescence; series mostly up to 92.2 µM
How it was run: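 Human lymphoblastoid LYMP1-003 cells (2500/well) were treated with compounds for 16 hr at 37 C in complete medium. Dead-cell protease release was read by bis-AAF-R110 fluorescence (Ex/Em 485/520). AC50 came from Hill fits, normalized to DMSO and 15 uM tetraoctylammonium bromide.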

| Compound | Potency |
| --- | --- |
| CC1=C(/C=C/C(C)=C/C=C/C(C)=C/C(=O)Nc2ccc(O)cc2)C(C)(C)CCC1 | 39.8 µM (active) |
| CC/C(=C(\c1ccccc1)c1ccc(OCCN(C)C)cc1)c1ccccc1 | 39.8 µM (active) |
| COc1cc2c(c(OC)c1OC)-c1ccc(OC)c(=O)cc1[C@@H](NC(C)=O)CC2 | 0.631 µM (active) |

From PubChem BioAssay (NCATS)
